Source: PubChem BioAssay (NCI)
Values joined by “and” are separate entries in the source; they are usually repeats but may differ in a detail not shown here. Equal values may be shown once. Compounds without any hit were thinned out: in the full panel of roughly 79,000, 15% have a hit. Some structures have more than one record in an assay (separate samples or runs), and their calls can disagree. Active and inactive are the calls of the source. No stated cut-off is given here; in the data, active means growth inhibition above about 70%; inactive means the rest.

Experiment: NCI Yeast Anticancer Drug Screen. Data for the sgs1 mgt1 strain (AID 161);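 further: 0% = growth of cultures given vehicle only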
Conditions: S. cerevisiae sgs1 mgt1 strain, stronger effect = higher value
Method: Growth inhibition of yeast strains with defined genetic alterations is measured as a screen for potential anti-cancer activity. Selected strains with alterations in DNA damage repair or cell cycle control were exposed to compounds and growth inhibition was measured relative to vehicle treated controls. The strain used in this assay is sgs1 mgt1

[1] = at 5.0 µM (retest, dose inferred, filed as 0.5)
[2] = at 50.0 µM (retest, dose inferred, filed as 5.0)

SMILES | growth inhibition [1] | growth inhibition [2] | growth inhibition (at 50.0 µM)
CN(C)c1ccc(N=Nc2ccncc2)cc1 | -19% (inactive) | 32% (inactive) | 70.6% (active)
COc1ccc(/C=C/C(=O)c2ccccc2)cc1OC | 15% (inactive) | 54% (inactive) | 51.9% (inactive) and 80.3% (active)
CC(C)(C)c1ccc(NS(=O)(=O)c2ccc(N)cc2)cc1 | 0% (inactive) | -16% (inactive) | 96.3% (active)
O=C(CSC(=S)N1CCCCC1)Nc1nc2c(s1)CCCC2 | 17% (inactive) | 87% (active) | 86% (active)
CCCCCCCCCCCC(O)S(=O)(=O)O (configuration not stated) | -10% (inactive) | 17% (inactive) | 0.05% (inactive)
Cc1ccc(NCCNCCO)c2c(=O)c3cc(O)ccc3sc12 | 8% (inactive) | 99% (active) | 89.2% (active)
Cc1cc2c(cc1C)[n+]([O-])c(-c1nc3ccccc3s1)c(N)[n+]2[O-] | 28% (inactive) | 89% (active) | 80.6% (active)
Cc1c2cccc(Sc3ccccc3)c2c2c3c(cccc13)[S+](c1ccccc1)C2 (configuration not stated) | 18% (inactive) | 98% (active) | 94.2% (active)
COc1ccc2[nH]cc([C@@H]3C4CCC(C4)[C@H]3NCc3cccc(CN[C@H]4C5CCC(C5)[C@@H]4c4c[nH]c5ccc(OC)cc45)c3)c2c1 | -7% (inactive) | 88% (active) | 99.4% (active) and 61% (inactive)
O=C1N=C2SC=C(NC(=S)Nc3ccccc3)N2NC12c1ccccc1-c1ccccc12 | -8% (inactive) | 44% (inactive) | 25.6% (inactive)
CC(=O)SC(C[N+](=O)[O-])c1ccccc1 (configuration not stated) | -7% (inactive) | 98% (active) | 95.8% (active)
CCCCOC(=O)Nc1ccc(C)c(NC(=O)OCCCC)c1 | 1% (inactive) | 82% (active) | 88.6% (active)
Cc1cccc2c1nc1ccc(Cl)cc1[n+]2C | 26% (inactive) | 97% (active) | 98.8% (active)
N=C1N=Nc2nc(C3(c4nc5n(c4O)C(=N)N=N5)Cc4ccccc4C3=O)c(O)n21 (configuration not stated) | 7% (inactive) | 70% (active) | 67% (inactive)
